In PubChem BioAssay (NCATS) one finds Potency and activity change, negative = cytotoxic data, which are given here for 40 compounds.

Each structure is given as a SMILES string. Results filed as inconclusive are left out. Values without a mark were called inactive. The source made the active and inactive calls. Calls follow the shape of the dose curve; as a rule, active = well fitted cell-killing curve with a large enough effect; inconclusive = small, poorly fitted or top-dose-only effect; inactive = no such curve, though single readings can be large or run the other way.
Potency is read from the fitted curve at half-maximal effect.

The assay in a line: qHTS of pediatric cancer cell lines to identify multiple opportunities for drug repurposing: Primary screen for SK-N-MC cells (AID 1347093). To be noted: SK-N-MC viability, CellTiter-Glo luminescence, 48 h; series mostly up to 46 µM. The text has this: Drug repurposing or repositioning has been offered as a strategy for drug development in oncology programs. This approach has special potential for childhood cancers and other rare or orphan diseases, where the expected return on new drug development has been a disincentive to pharmaceuticals.
In this project we exploit the poly-pharmacology of drugs to discover new indications via phenotypic screening of a panel of 19 well-characterized cell lines derived from solid tumors seen in children and adolescents. The goal is to identify approved drugs with previously unrecognized anticancer properties that has the potential to reveal new mechanisms and biological processes involved in carcinogenesis or drug resistance. We employed a titration-based paradigm (quantitative high-throughput screening or qHTS), where all compounds were tested at multiple concentrations for their effect on cell viability. Concentration-response curves (CRCs) were derived directly from the primary screen, and both potency and efficacy values were used to identify compounds with robust bioactivity profiles. We screened the NIH Chemical Genomics Center (NCGC) Pharmaceutical Collection (NPC) and Mechanism Interrogation Plate (MIPE) small molecule collections of approved and investigational compounds against these cell lines; and measured metabolically active cells after 48 hours of compound treatment as a proxy for cell viability.
Assay Submitter: Nathalia J. Martinez, National Center for Advancing Translational Sciences, National Institutes of Health, Rockville, MD, USA; email: natalia.martinez@nih.gov
[1] Shen, M et al. Quantitative high-throughput phenotypic screening of pediatric cancer cell lines identifies multiple opportunities for drug repurposing. Oncotarget 2017 Dec 19;9(4):4758-4772. PMID 29435139.
The cells were obtained from University of North Carolina (UNC), Pediatric Preclinical Testing Program (PPT), and Coriell Institute (CI).
qHTS cell viability assay:
Cells were assayed in growth media at a density of 500-1,000 cells/well. Five microliters of cells were dispensed into 1,536-well, white, solid-bottom, TC-treated plates (Greiner Bio One) using a multidrop dispenser and incubated at 37 degrees C, 5% CO2, under a humidified atmosphere for 5 hours. Twenty-three nanoliters of compounds and controls (neutral control DMSO or positive control bortezomib at final concentration of 2.3 µM) were subsequently transferred by Kalypsys pintool. For primary screens, the MIPE collection was tested at 11-point dilutions (final concentrations range from 0.78 nM to 46 µM) and the NPC collection at 8-point dilutions (final concentrations range from 0.59nM to 46 µM). Compounds tested in follow-up screens were assayed at 11-point dilutions. Cells were incubated for 48 hours, followed by addition of 3 uL of CellTiter-Glo (Promega). After a 15 min incubation at room temperature, samples were analyzed for luminescence intensity using a ViewLux High-throughput CCD imager equipped with clear filters.
For orientation: qHTS replaces the single test concentration by a dilution series.
Take `Clc1cccc(-n2nnnc2NCc2ccccc2Oc2ccccn2)c1Cl`: the Potency entry is “inactive”. Regarding `Cc1nc(N)ncc1-c1nc(N2CCOCC2)c2sc(C(C)(C)O)cc2n1`, the Potency is 46.9 nM (active).

Take `CC=CC1=C(C(=O)O)N2C(=O)[C@H](NC(=O)[C@H](N)c3ccc(O)cc3)[C@@H]2SC1`: the Potency is 23500 nM (active). The same measure, in the same setting: next, `NC(=O)c1c(OCc2c(F)cc(Br)cc2F)nsc1NC(=O)NCCCCN1CCCC1`: 16600 nM (active); `CCCCCCCCCC(=O)N[C@@H](Cc1c[nH]c2ccccc12)C(=O)N[C@H](CC(N)=O)C(=O)N[C@@H](CC(=O)O)C(=O)N[C@@H]1C(=O)NCC(=O)N[C@@H](CCCN)C(=O)N[C@@H](CC(=O)O)C(=O)N[C@H](C)C(=O)N[C@@H](CC(=O)O)C(=O)NCC(=O)N[C@H](CO)C(=O)N[C@@H]([C@@H](C)CC(=O)O)C(=O)N[C@@H](CC(=O)c2ccccc2N)C(=O)O[C@@H]1C`: “inactive”. On the same count and under the same terms, the value for `N#Cc1c(O)c2c(-c3ccc(-c4ccccc4O)cc3)csc2[nH]c1=O` was “inactive”. Take `COc1ccc(CC2c3cc(OC)c(OC)cc3CC[N+]2(C)CCC(=O)OCCCCCOC(=O)CC[N+]2(C)CCc3cc(OC)c(OC)cc3C2Cc2ccc(OC)c(OC)c2)cc1OC` (stereo not given): the activity change, negative = cytotoxic was -16.8% [at 9.22 µM].

With `CC(C)c1cnn2c(NCc3ccccc3)cc(N[C@@H](CO)[C@H](O)CO)nc12`, the Potency was 296 nM (active). Same read-out and setting: next, `CC(C)C[C@H](NC(=O)CNC(=O)c1cc(Cl)ccc1Cl)B(O)O`: 148 nM (active); `COc1cccc2nc(-c3cccs3)nc(NN3C(=O)C=C(C)C3=O)c12`: 14.8 nM (active); `CN[C@H]1CCc2cc(OC)c(OC)c(OC)c2-c2ccc(OC)c(=O)cc21`: 2.6 nM (active). For `CC(=O)OCCN1C(=O)c2c(C)nc3ccc(S(=O)(=O)N4CCOCC4)cc3c2C1=O`, the Potency was 20900 nM (active). With `c1ccc2c(CCNc3ccc(Nc4ccncc4)cc3)c[nH]c2c1`, the Potency was 1870 nM (active). The same measure, in the same setting: next, `Cc1cc(Nc2nc(N[C@@H](C)c3ccc(F)cc3)c(C#N)cc2F)n[nH]1`: 743 nM (active); `Cc1ccc2nc(NC(=O)CSc3nc4c(c(=O)n3-c3ccccc3)SCC4)sc2c1`: 26400 nM (active). With `C[C@]1(CO)CN(c2cc(C(=O)Nc3ccc4c(c3)-c3c(c(C(N)=O)nn3-c3ccc(F)cc3)CC4)c(Cl)cn2)C[C@@]1(C)CO`, the Potency was 1480 nM (active).

As for `C=C1C(=CC=C2CCCC3(C)[C@@H]([C@H](C)C=CC=CC(O)(CC)CC)CC[C@@H]23)C[C@@H](O)C[C@@H]1O` (stereo not given in full), the Potency was 6620 nM (active).

Regarding `COc1cc2c(Oc3ccc(NC(=O)C4(C(=O)Nc5ccc(F)cc5)CC4)cc3F)ccnc2cc1OCCCN1CCOCC1`, the Potency is 743 nM (active). Turning to `CN(C)c1nc(Cc2ccc(NC(=O)c3ccc4ccccc4c3)cc2)nc(Cl)c1CC(=O)O`, the Potency entry is “inactive”. Take `Nc1ccn([C@@H]2O[C@H](CO)[C@H](O)C2(F)F)c(=O)n1`: the Potency was 1320 nM (active). Consider `CC[C@@H]1C(=O)N(C)c2cnc(Nc3ccc(C(=O)NC4CCC(N5CCN(CC6CC6)CC5)CC4)cc3OC)nc2N1C(C)C` (stereo not given in full), for which the Potency is 148 nM (active). For the compound `Cn1cc(-c2[nH]c3cc(NC(=O)[C@H](N)C4CCCCC4)cc4c3c2C=NNC4=O)cn1`, the Potency was 296 nM (active).

Consider `CC(C)c1ccc(Cn2ccc3c4c(N)nc(NC5CC5)nc4ccc32)cc1`, for which the Potency is 743 nM (active).

On to `COc1ccc(-c2cc3c(C)nc(N)nc3n(C3CCC(OCCO)CC3)c2=O)cn1` (stereo not given), for which the Potency was 5.3 nM (active). The same measure, in the same setting: next, `COc1cc2ncn(-c3cc(OCc4ccccc4C(F)(F)F)c(C(N)=O)s3)c2cc1OC`: 469 nM (active); `O=C(NCCCNc1nc(Nc2cccc(NC(=O)N3CCCC3)c2)ncc1I)c1cccs1`: 1320 nM (active). As for `CCS(=O)(=O)c1cccc(-c2cc(C(=O)NC3CCN(C)CC3)c(C)c3[nH]c4ncc(C)cc4c23)c1`, the Potency was 187 nM (active). As for `O=c1c2ccccc2nc2n1CCc1c-2[nH]c2ccccc12`, the Potency entry is “inactive”. On the same count and under the same terms, next, `O=C(Cc1ccc(-c2ccc(OCCN3CCOCC3)cc2)cn1)NCc1ccccc1`: 26.4 nM (active); `COc1cc2c(Oc3ccc(-c4cnc(Nc5ccc(F)cc5)n(C)c4=O)cc3F)ccnc2cc1OCCCN1CCOCC1`: 833 nM (active). `O=C(c1ccc(Nc2nccc(-c3cc4ccccc4s3)n2)cc1)N1CCC(N2CCCC2)CC1`: the Potency is 5260 nM (active). Consider `O=C(O)CCCc1c[nH]c2ccccc12`, for which the Potency entry was “inactive”.

`Cc1[nH]nc2ccc(-c3cncc(OC[C@@H](N)Cc4ccccc4)c3)cc12`: the Potency was 526 nM (active). As for `Nc1nc(Nc2ccc(S(N)(=O)=O)cc2)nn1C(=O)c1c(F)cccc1F`, the Potency was 3320 nM (active). `CC(C)(O)c1cc2nc(-c3cnc(N)nc3)nc(N3CCOCC3)c2s1`: the Potency is 11.8 nM (active). Regarding `CC(C)c1nn(-c2c(Cl)cccc2Cl)c2nc(Cc3ccc(OCCO)cc3)[nH]c(=O)c12`, the Potency is 41.8 nM (active). Take `COC(=O)Nc1ccc(-c2nc(N3CCOCC3)c3cnn(C4CCN(Cc5cccnc5)CC4)c3n2)cc1`: the Potency is 46.9 nM (active).

Turning to `COc1ccc(F)c(F)c1C(=O)c1cnc(NC2CCN(S(C)(=O)=O)CC2)nc1N`, the Potency is 1870 nM (active). Still for that read-out and setting: next, `CC1(C)OC2=C(C(=O)c3ccccc3C2=O)[C@H](NCc2ccccc2)[C@H]1O`: 1480 nM (active); `C=CC(=O)Nc1cc2c(Nc3ccc(F)c(Cl)c3)ncnc2cc1OCCCN1CCOCC1`: 2350 nM (active).
